Measured values published in PubChem BioAssay (NCI).
About 83,000 compounds went through this panel and 20% of them were active in at least one assay; those are over-represented in the sample as a whole.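 Compound tested at a single concentration for 48 hours in 96-well plates; a percent growth value below 10 was scored as active.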 The source made the active and inactive calls.

Test system: HS 578T breast
Experiment: NCI-60 one-dose screen, 48 h (100 = growth as untreated, 0 = no growth, -100 = all killed)
Settings: 10 µM unless noted
Description: Growth inhibition of the HS 578T human tumor cell line is measured as a screen for anti-cancer activity. Cells are grown in 96 well plates and exposed to the test compound for 48 hours. Compounds are tested at a single concentration, which is 10^-5 M for most compounds. The reported endpoint is percent growth (GI% or GIPRCNT), where numbers from 0 - 100% represent growth inhibition, and numbers from -100% - 0 represent cell death. For example, a value of 40 represents 60% growth inhibition. A value of 0 means no net growth occurred over the course of the experiment. A value of -40 indicates 40% of cells at the beginning of the experiment died by the end of the experiment. A value of -100 means all cells are dead at the end of the experiment.
NCI-60 Human Tumor Cell Lines Screen was performed using the standard one-dose NCI protocol, which is described in more detail at https://dtp.cancer.gov/discovery_development/nci-60/default.htm.
Compounds with GIPRCNT values below 10 were considered active. Activity score was based on GIPRCNT using the following formula: […]
Score is 0 for GIPRCNT values of 100 or above, 50 for GIPRCNT values of 0, and 100 for GIPRCNT values of -100.

How did the growth turn out when `CC1CCc2c(sc(NC(=O)CSc3nnc4ccccn34)c2C(N)=O)C1` (stereo not given) was run?
The growth was 114% (inactive).

With `C#CCC1(c2ccc(F)c(F)c2)NS(=O)(=O)c2ccccc21` (stereo not given) as the compound, how does the growth read?
The growth was 101% (inactive).

How did the growth turn out when `O=C(C[N+](=O)[O-])c1ccc(Cl)cc1` was run?
The growth was 100% (inactive).

Which growth does the source give for `CCOc1ccc(/C=C/C=N/NC(N)=S)cc1` here?
The growth was 95.3% (inactive).

Which growth does the source give for `CN(C)c1ccc(-c2ccc(-c3ccc(C(=N)N)cn3)o2)cc1` here?
Its growth is -19.7% (active).

With `O=C(NCCCN1CCN(CCCNC(=O)C2CCCCC2)CC1)C1CCCCC1` as the compound, how does the growth read?
Its growth is 102% (inactive).

With `O=S(=O)(NCCCNc1nccc(-c2c(-c3ccc(O)cc3)nc3sccn23)n1)c1ccc(F)cc1` as the compound, how does the growth read?
The growth was 11.5% (inactive).

For `COc1c(NC[C@H]2OC(O)[C@H](O)[C@@H](O)[C@@H]2O)c(=O)c1=O` (stereo not given in full), which growth is on record?
The growth was 101% (inactive).

`COc1cccc(NC(=O)Cn2cc3c(=O)oc4ccccc4c3n2)c1` was tested. Which growth did it give?
The growth was 104% (inactive).

Which growth does the source give for `Clc1ccc(/C=C/c2nc(N3CCOCC3)c3nc(Cl)c(Cl)cc3n2)cc1` here?
Its growth is 104% (inactive).

Which growth does the source give for `Cc1cc(C(=O)CSc2nc3ccccc3c(=O)[nH]2)c(C)n1C` here?
Its growth is -35.7% (active).

Which growth does the source give for `Cc1cc(C)c(NC(=O)c2sc3nc4c(cc3c2N)CN(Cc2ccccc2)CC4)c(C)c1` here?
The growth was 21% (inactive).

Which growth does the source give for `NC(=O)c1cccc(N2Cc3ccccc3OC3=C2C(=O)c2c(O)ccc(O)c2C3=O)c1` here?
Its growth is 20.9% (inactive).

`C=C1C(=O)O[C@H]2[C@H](O)[C@@H](C)CCC/C(C)=C/CC[C@@]3(C)O[C@@H]3C[C@@H]12` was tested. Which growth did it give?
The growth was 98.4% (inactive).

`COc1cc(/C=C/C(=O)c2ccccc2O)ccc1OCCCOc1cc2c(cc1OC)C(=O)N1CCC[C@H]1C=N2` was tested. Which growth did it give?
Its growth is 37.8% (inactive).

Which growth does the source give for `CC(=O)N1Cc2ccccc2C(C)Cc2cc(Cl)ccc21` (stereo not given) here?
The growth was 97.7% (inactive).

For `Cc1sc2nc(CSc3nnc(-c4ccco4)o3)[nH]c(=O)c2c1C`, which growth is on record?
Its growth is 115% (inactive).

`Cc1ccc2nc(-c3c(CCCO)noc3N)[nH]c(=O)c2c1` was tested. Which growth did it give?
The growth was 104% (inactive).

How did the growth turn out when `O=C(Nc1cc(C(F)(F)F)cc(C(F)(F)F)c1)Nc1ccc(OCc2nnc(-c3ccc(Cl)cc3)o2)c(F)c1` was run?
The growth was 28.1% (inactive).

`COC(=O)c1ccc(C)cc1` was tested. Which growth did it give?
The growth was 99.5% (inactive).

`Cc1nc2scc(-c3ccccc3)n2c(=O)c1CCO` was tested. Which growth did it give?
Its growth is 95% (inactive).

For `CC(=O)Nc1nc(C(=O)N2N=C(C)/C(=C/c3ccc(Cl)cc3)C2=O)cs1`, which growth is on record?
The growth was 114% (inactive).

With `CCC(=O)Oc1cc(/C=C/C(=O)O[C@H]2C[C@H]3CN4CCc5c([nH]c6cc(OC)ccc56)[C@@H]4C[C@@H]3[C@@H](C(=O)OC)[C@@H]2OC)ccc1OC` as the compound, how does the growth read?
Its growth is 56.5% (inactive).

How did the growth turn out when `C/C(=C\c1csc(C)n1)[C@@H]1C[C@@H]2O[C@]2(C)CCC[C@H](C)[C@H](O)[C@@H](C)C(=O)C(C)(C)[C@@H](O)CC(=O)N1` was run?
The growth was -61.7% (active).

How did the growth turn out when `COC1=CC(c2ccc[nH]2)=N/C1=C\c1[nH]c(C)c(CCCn2cc(CCCCCCCCC[C@@H]3Cc4cc(O)ccc4C4CC[C@]5(C)[C@@H](O)CC[C@H]5C43)nn2)c1C` (stereo not given in full) was run?
Its growth is 55.7% (inactive).

For `CCCCNc1nnc(-c2cc(-c3cc4ccccc4o3)nn2-c2ccccc2)o1`, which growth is on record?
Its growth is 93.1% (inactive).

How did the growth turn out when `COc1cc(NS(C)(=O)=O)ccc1Nc1c2ccc([N+](=O)[O-])cc2nc2c(C)cccc12` was run?
Its growth is 58.4% (inactive).

For `O=S(=O)(NCCCNc1nccc(-c2c(-c3ccc(F)c(O)c3)nc3sccn23)n1)c1ccc(Cl)cc1`, which growth is on record?
The growth was 91.1% (inactive).

For `CCCCC(N)(C(=O)O)C1CCCC1` (stereo not given), which growth is on record?
The growth was 122% (inactive).

Which growth does the source give for `COc1ccc(-c2nc3sccn3c2-c2ccnc(NCCCNS(=O)(=O)c3ccc(C)cc3)n2)cc1` here?
Its growth is 66.2% (inactive).

Which growth does the source give for `COc1cc(C2C3=C(COC3=O)Nc3c2ccc2c3CCCC2)cc2c1OCO2` (stereo not given) here?
The growth was 81.8% (inactive).

How did the growth turn out when `COc1cc(Br)c(OC)cc1Br` was run?
Its growth is 94.1% (inactive).

Which growth does the source give for `COc1cc(-c2nc(-c3nc4ccccc4[nH]3)cc3c2[nH]c2ccccc23)cc(OC)c1OC` here?
The growth was 55.8% (inactive).

Which growth does the source give for `COc1cccc(/C=C/C(=O)c2sc(Nc3ccc(O)cc3)nc2C)c1` here?
Its growth is 103% (inactive).

`Cc1cccc(-n2c(C)nc3ccc(NC(=O)NCCCl)cc3c2=O)c1` was tested. Which growth did it give?
The growth was 99.4% (inactive).

With `O=C(Nc1ccc(I)cc1)c1cccc([N+](=O)[O-])c1O` as the compound, how does the growth read?
The growth was 42.6% (inactive).

Which growth does the source give for `CCSc1nnc(Nc2ccc(C(C)C)cc2)s1` here?
Its growth is 132% (inactive).

For `O=C(c1c[nH]c2ccccc12)C(Sc1nc2ccccc2c(=O)[nH]1)c1ccccc1` (stereo not given), which growth is on record?
The growth was 88.6% (inactive).

How did the growth turn out when `CCN(CC)CCC(=O)c1cccc2ccccc12` was run?
Its growth is 101% (inactive).

For `Clc1nc(-c2cccnc2)nc2sc3c(c12)CCCCCC3`, which growth is on record?
The growth was 109% (inactive).
